# Reference: PubChem BioAssay (NCATS)
# Records with an inconclusive call do not appear. Where a call stands in place of a potency, no number is given. A structure can be active in one record and inactive in another. Activity calls are given as the source filed them. Calls come from the whole dose curve; as a rule, active = well fitted curve in the direction sought with a large enough effect; inconclusive = small, poorly fitted or top-dose-only effect, or another doubt; inactive = no such curve, though single readings can be large; an effect the other way counts as inactive or inconclusive.
# What was measured:
# [1] = target: Metallo-beta-lactamase type 2 (Klebsiella pneumoniae) (UniProt C7C422); assay: qHTS to identify inhibitors of the New Delhi Metallo-beta-lactamase (NDM): assay validation screen against the NCATS LOPAC Collection (AID 1794843);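 note: nitrocefin turnover by NDM-1 measured as 485 nm absorbance at plateau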
# Sequence of Metallo-beta-lactamase type 2 (Klebsiella pneumoniae) (C7C422 whole entry, looked up): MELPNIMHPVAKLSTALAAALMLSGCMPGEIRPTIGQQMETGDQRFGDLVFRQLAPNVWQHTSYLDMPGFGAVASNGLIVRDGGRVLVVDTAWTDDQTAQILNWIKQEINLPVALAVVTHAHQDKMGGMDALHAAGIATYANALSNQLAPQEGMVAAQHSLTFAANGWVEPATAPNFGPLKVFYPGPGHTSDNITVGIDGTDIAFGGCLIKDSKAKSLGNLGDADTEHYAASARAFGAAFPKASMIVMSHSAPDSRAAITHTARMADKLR
# Procedure, shortened: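 Enzyme 2 nM final, 50 mM HEPES pH 7.0, 1 uM ZnSO4, 0.01% Tween20; cpds in DMSO, preincub w/ enzyme; + nitrocefin (50 uM stock); A485 at plateau; no-enzyme column as blank.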
# [2] = target: Glutathione peroxidase 1 (Homo sapiens) (UniProt P07203); assay: Primary qHTS Assay for Inhibitors of Recombinant Selenoprotein Glutathione Peroxidase 1 (GPX1) (AID 1845191); note: nearly all actives have a fitted effect of over 65% in size; note: potency is the fitted concentration of half-maximal effect
# Sequence of Glutathione peroxidase 1 (Homo sapiens) (P07203 whole entry, looked up): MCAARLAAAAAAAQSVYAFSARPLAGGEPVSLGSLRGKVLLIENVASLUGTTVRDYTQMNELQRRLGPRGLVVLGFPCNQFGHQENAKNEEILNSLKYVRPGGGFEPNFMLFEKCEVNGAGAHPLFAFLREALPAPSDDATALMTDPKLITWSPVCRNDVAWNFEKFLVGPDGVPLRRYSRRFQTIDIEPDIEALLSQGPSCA
# Procedure, shortened: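 GPX1 10 nM, GR 100 nM, GSH 1 mM, NADPH 0.5 mM, CHP 0.5 mM (final). 30-min cpd preincubation, RT. Ex340/Em450 read t=0, t=15 min.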
# [3] = target: Phospholipid hydroperoxide glutathione peroxidase GPX4 (Homo sapiens) (UniProt P36969); assay: Primary qHTS Assay for Inhibitors of Recombinant Selenoprotein Glutathione Peroxidase 4 (GPX4) (AID 1845192); note: nearly all actives have a fitted effect of over 65% in size
# Sequence of Phospholipid hydroperoxide glutathione peroxidase GPX4 (Homo sapiens) (P36969 whole entry, looked up): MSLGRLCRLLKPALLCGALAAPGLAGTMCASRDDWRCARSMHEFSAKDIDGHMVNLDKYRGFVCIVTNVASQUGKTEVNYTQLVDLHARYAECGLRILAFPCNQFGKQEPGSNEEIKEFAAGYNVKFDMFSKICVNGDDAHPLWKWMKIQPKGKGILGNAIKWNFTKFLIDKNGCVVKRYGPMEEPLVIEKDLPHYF
# Procedure, shortened: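 qHTS, GR-coupled: GPX4 200 nM + cpd 30 min RT → GSH 1 mM, NADPH 0.5 mM, GR 100 nM → CHP 0.5 mM start; fluor 340/450 at t0 and t15 min; no-enzyme wells as control.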
# [4] = Quantitative High-Throughput drug screen in 47 multiple myeloma cell lines against the NCATS MIPE library collection: FR4_PLB cell viability assay (AID 1918924; note: nearly all actives have a fitted effect of over 35% in size; note: potency is the fitted concentration of half-maximal effect)
# Procedure, shortened: (§1)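 qHTS of the MIPE 4.0 collection: 500 myeloma cells/well, 48 h drug exposure at 37C in 5% CO2, then CellTiter-Glo for 5 min at room temperature before luminescence reading.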
# [5] = Quantitative High-Throughput drug screen in 47 multiple myeloma cell lines against the NCATS MIPE library collection: Delta47_JCRB cell viability assay (AID 1918925; note: nearly all actives have a fitted effect of over 45% in size; note: potency is the fitted concentration of half-maximal effect)
# Procedure, shortened: (§2)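 Luminescent ATP measurement with CellTiter-Glo gives viability, scaled between DMSO-only wells (100%) and media-only wells (0%). Cells, 500 per well, faced library compounds for 48 hours at 37C.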
# [6] = Quantitative High-Throughput drug screen in 47 multiple myeloma cell lines against the NCATS MIPE library collection: EJM_DSMZ cell viability assay (AID 1918926; note: nearly all actives have a fitted effect of over 30% in size; note: potency is the fitted concentration of half-maximal effect)
# Procedure, shortened: as §2
# [7] = Quantitative High-Throughput drug screen in 47 multiple myeloma cell lines against the NCATS MIPE library collection: AMO1_DSMZ cell viability assay (AID 1918927; note: nearly all actives have a fitted effect of over 30% in size; note: potency is the fitted concentration of half-maximal effect)
# Procedure, shortened: as §2
# [8] = Quantitative High-Throughput drug screen in 47 multiple myeloma cell lines against the NCATS MIPE library collection: ARP1_JJKsccF8 cell viability assay (AID 1918928; note: nearly all actives have a fitted effect of over 40% in size; note: potency is the fitted concentration of half-maximal effect)
# Procedure, shortened: (§3)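 500 cells/well; MIPE 4.0 library pinned in; 48 h, 37 °C, 5% CO2; CellTiter-Glo ATP luminescence. Controls: DMSO = 100% viability, medium only = 0%.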
# [9] = Quantitative High-Throughput drug screen in 47 multiple myeloma cell lines against the NCATS MIPE library collection: Karpas620_DSMZ cell viability assay (AID 1918959); note: nearly all actives have a fitted effect of over 30% in size; note: potency is the fitted concentration of half-maximal effect
# Procedure, shortened: as §1
# [10] = Quantitative High-Throughput drug screen in 47 multiple myeloma cell lines against the NCATS MIPE library collection: KMM1_JCRB cell viability assay (AID 1918960); note: nearly all actives have a fitted effect of over 30% in size; note: potency is the fitted concentration of half-maximal effect
# Procedure, shortened: as §3
# [11] = Quantitative High-Throughput drug screen in 47 multiple myeloma cell lines against the NCATS MIPE library collection: JIM3_ECACC cell viability assay (AID 1918963; note: nearly all actives have a fitted effect of over 35% in size; note: potency is the fitted concentration of half-maximal effect)
# Procedure, shortened: as §1
# [12] = Quantitative High-Throughput drug screen in 47 multiple myeloma cell lines against the NCATS MIPE library collection: ARD_JJKsccE7 cell viability assay (AID 1918929; note: potency is the fitted concentration of half-maximal effect)
# Procedure, shortened: as §2
# [13] = Quantitative High-Throughput drug screen in 47 multiple myeloma cell lines against the NCATS MIPE library collection: Karpas417_ECACC cell viability assay (AID 1918961); conditions: Karpas417 myeloma viability, CellTiter-Glo ATP luminescence, 48 h; viability (% of DMSO): at 45.8 µM (top of the series); note: potency is the fitted concentration of half-maximal effect
# Procedure, shortened: as §2
# [14] = Quantitative High-Throughput drug screen in 47 multiple myeloma cell lines against the NCATS MIPE library collection: KHM11_PLB cell viability assay (AID 1918962); note: nearly all actives have a fitted effect of over 35% in size; note: potency is the fitted concentration of half-maximal effect
# Procedure, shortened: as §1
Compound,outcome [1],Potency [2],Potency [3],Potency [4],Potency [5],Potency [6],Potency [7],Potency [8],Potency [9],Potency [10],Potency [11],Potency [12],Potency [13],Potency [14]
COc1ccccc1N1CCN(CC(O)COc2cccc3ccccc23)CC1 (stereo not given),inactive,inactive,inactive,inactive,inactive,inactive,inactive,9.35 µM (active),inactive,inactive,5.26 µM (active),,,
CCOC(=O)Nc1ccc(NCc2ccc(F)cc2)nc1N,inactive,inactive,inactive,inactive,inactive,inactive,18.7 µM (active),inactive,20.9 µM (active),,inactive,18.7 µM (active),inactive,
OCCN1CCN(CCCN2c3ccccc3Sc3ccc(C(F)(F)F)cc32)CC1,inactive,inactive,inactive,23.5 µM (active),18.7 µM (active),,18.7 µM (active),18.7 µM (active),18.7 µM (active),20.9 µM (active),26.4 µM (active),,,
Cn1ccc2cc3c(cc21)CCN3C(=O)Nc1cccnc1,inactive,inactive,inactive,inactive,,inactive,23.5 µM (active),inactive,inactive,,,,,
CC(C)(C)C(=O)Oc1ccc(S(=O)(=O)Nc2ccccc2C(=O)NCC(=O)O)cc1,inactive,inactive,inactive,inactive,,,inactive,inactive,inactive,,inactive,inactive,,
O=C(c1ccc(OCCN2CCCCC2)cc1)c1c(-c2ccc(O)cc2)sc2cc(O)ccc12,inactive,inactive,inactive,26.4 µM (active),23.5 µM (active),,20.9 µM (active),,26.4 µM (active),20.9 µM (active),,26.4 µM (active),18.7 µM (active),
COc1cc2c(c(OC)c1OC)-c1ccc(OC)c(=O)cc1[C@@H](NC(C)=O)CC2,inactive,inactive,inactive,inactive,,inactive,inactive,,inactive,inactive,inactive,inactive,0.0033 µM (active),
CCCNCC(O)COc1ccccc1C(=O)CCc1ccccc1 (stereo not given),inactive,inactive,inactive,inactive,,,,inactive,,,inactive,,,
NS(=O)(=O)c1cc2c(cc1Cl)NCNS2(=O)=O,inactive,inactive,inactive,,inactive,,,inactive,inactive,inactive,,inactive,0.0066 µM (active),
NCCc1cnc[nH]1,inactive,inactive,inactive,inactive,,14.8 µM (active),inactive,inactive,0.0148 µM (active),inactive,,inactive,,
NC12CC3CC(CC(C3)C1)C2,inactive,inactive,inactive,inactive,16.6 µM (active),,,,,,inactive,,,
CN1CCN(C2=Nc3cc(Cl)ccc3Nc3ccccc32)CC1,inactive,inactive,inactive,inactive,20.9 µM (active),inactive,,inactive,,16.6 µM (active),,,,
N[C@@H](Cc1c[nH]c2ccc(O)cc12)C(=O)O,inactive,inactive,inactive,,inactive,inactive,,,inactive,18.7 µM (active),,,,inactive
COc1ccc(C2CNC(=O)C2)cc1OC1CCCC1 (stereo not given),inactive,inactive,inactive,inactive,,inactive,inactive,inactive,inactive,,inactive,inactive,inactive,
CCc1cccc2c3c([nH]c12)C(CC)(CC(=O)O)OCC3 (stereo not given),inactive,inactive,inactive,,inactive,inactive,inactive,inactive,inactive,inactive,inactive,inactive,inactive,inactive
CCOC(=O)c1ncn2c1CN(C)C(=O)c1cc(F)ccc1-2,inactive,inactive,inactive,,inactive,,inactive,16.6 µM (active),inactive,inactive,inactive,inactive,,
CCCCc1oc2ccccc2c1C(=O)c1cc(I)c(OCCN(CC)CC)c(I)c1,inactive,inactive,inactive,26.4 µM (active),13.2 µM (active),,8.33 µM (active),,,6.62 µM (active),,18.7 µM (active),13.2 µM (active),
O=C(CCCN1CCC(O)(c2ccc(Cl)cc2)CC1)c1ccc(F)cc1,inactive,inactive,inactive,inactive,,inactive,20.9 µM (active),23.5 µM (active),20.9 µM (active),,,16.6 µM (active),,
NC(CO)C(=O)NNCc1ccc(O)c(O)c1O (stereo not given),inactive,inactive,inactive,,inactive,,inactive,23.5 µM (active),inactive,,inactive,inactive,,inactive
CC(C)NCC(O)COc1ccc(CCOCC2CC2)cc1 (stereo not given),inactive,inactive,inactive,inactive,inactive,,,,inactive,inactive,inactive,,inactive,inactive
CCC1(C)CC(=O)NC1=O (stereo not given),inactive,inactive,inactive,,inactive,inactive,inactive,inactive,inactive,inactive,inactive,0.0037 µM (active),,inactive
CN(C)C(=O)C(CCN1CCC(O)(c2ccc(Cl)cc2)CC1)(c1ccccc1)c1ccccc1,inactive,inactive,inactive,20.9 µM (active),20.9 µM (active),,inactive,,inactive,,20.9 µM (active),inactive,,18.7 µM (active)

Compound,outcome [1],Potency [2],Potency [3],Potency [4],Potency [5],Potency [6],Potency [7],Potency [8],Potency [9],Potency [10],Potency [11],Potency [12],Potency [13],Potency [14]
COc1nc(C)nc(Cl)c1NC1=NCCN1,inactive,inactive,inactive,inactive,11.8 µM (active),,inactive,inactive,inactive,,inactive,inactive,,inactive
CC(C(=O)O)c1cccc(C(=O)c2ccccc2)c1 (stereo not given),inactive,inactive,inactive,inactive,20.9 µM (active),,inactive,,,inactive,,,,18.7 µM (active)
O=c1c(-c2ccc(O)cc2)coc2cc(O)cc(O)c12,inactive,inactive,inactive,,inactive,inactive,16.6 µM (active),,inactive,,inactive,14.8 µM (active),,inactive
CC[N+](CC)(CC)CCOc1cccc(OCC[N+](CC)(CC)CC)c1OCC[N+](CC)(CC)CC,inactive,inactive,inactive,,inactive,inactive,inactive,,inactive,inactive,inactive,inactive,,
C[C@H]1c2cccc(O)c2C(O)=C2C(=O)[C@]3(O)C(O)=C(C(N)=O)C(=O)[C@@H](N(C)C)[C@@H]3[C@@H](O)[C@@H]21,inactive,inactive,inactive,26.4 µM (active),23.5 µM (active),,inactive,,,,,,,
CN(Cc1cnc2nc(N)nc(N)c2n1)c1ccc(C(=O)N[C@@H](CCC(=O)O)C(=O)O)cc1,inactive,inactive,inactive,37.2 µM (active),,,0.0166 µM (active),0.0332 µM (active),inactive,,,,,
O=C1N(c2ccccc2)c2ccccc2C1(Cc1ccncc1)Cc1ccncc1,inactive,inactive,inactive,,inactive,,inactive,inactive,inactive,inactive,inactive,,,inactive
CC(C)Cc1ccc(C(C)C(=O)O)cc1 (stereo not given),inactive,inactive,inactive,,inactive,,inactive,inactive,inactive,inactive,inactive,inactive,,
Nc1c2c(nc3ccccc13)CCCC2,inactive,inactive,inactive,inactive,,inactive,,,inactive,inactive,inactive,inactive,,
Clc1ccc2nsnc2c1NC1=NCCN1,inactive,inactive,inactive,inactive,,inactive,,,,inactive,inactive,,,
CC(CCc1ccc(O)cc1)NCCc1ccc(O)c(O)c1 (stereo not given),inactive,inactive,inactive,23.5 µM (active),,20.9 µM (active),18.7 µM (active),20.9 µM (active),13.2 µM (active),29.6 µM (active),,16.6 µM (active),,
CC(C)(Oc1ccc(C2CC2(Cl)Cl)cc1)C(=O)O (stereo not given),inactive,inactive,inactive,inactive,,inactive,inactive,,inactive,,inactive,inactive,,
OCCN(CCO)c1nc(N2CCCCC2)c2nc(N(CCO)CCO)nc(N3CCCCC3)c2n1,inactive,inactive,inactive,,23.5 µM (active),,23.5 µM (active),,,,,,,
Nc1ccn([C@H]2CC[C@@H](CO)O2)c(=O)n1,inactive,inactive,inactive,inactive,inactive,,inactive,inactive,inactive,inactive,26.4 µM (active),inactive,inactive,
COc1ccc2c(c1)c(CC(=O)O)c(C)n2C(=O)c1ccc(Cl)cc1,,inactive,inactive,inactive,16.6 µM (active),,,inactive,inactive,inactive,inactive,,,
CN(C)CCC=C1c2ccccc2C=Cc2ccccc21,inactive,inactive,inactive,,,inactive,0.0235 µM (active),,inactive,inactive,,inactive,,inactive
COc1ccc(CCN(C)CCCC(C#N)(c2ccc(OC)c(OC)c2)C(C)C)cc1OC (stereo not given),,inactive,inactive,,,,,,,,,,,
COc1cc2nc(N3CCN(C(=O)C4COc5ccccc5O4)CC3)nc(N)c2cc1OC (stereo not given),inactive,18 µM (active) and inactive,inactive,,,inactive,,,,5.9 µM (active),,,,
C[C@@H]1CC(=O)NN=C1c1ccc(NN=C(C#N)C#N)cc1,,inactive,inactive,23.5 µM (active),18.7 µM (active),,inactive,23.5 µM (active),inactive,inactive,20.9 µM (active),inactive,,
CC(COc1ccccc1)N(CCCl)Cc1ccccc1 (stereo not given),,inactive,inactive,,inactive,,inactive,inactive,,inactive,inactive,16.6 µM (active),,
Cn1c(=O)c2[nH]cnc2n(C)c1=O,,inactive,inactive,inactive,inactive,inactive,inactive,inactive,inactive,inactive,inactive,,,inactive
Clc1ccc(C(c2ccccc2Cl)C(Cl)Cl)cc1 (stereo not given),inactive,inactive,inactive,,,,1.87 µM (active),,inactive,,20.9 µM (active),,,
